Bioassay records: PubChem BioAssay, National Center for Advancing Translational Sciences (NCATS)
KB-3-1 cytotox = KB-3-1 parental cell cytotoxicity | KB-3-1 viability, CellTiter-Glo ATP luminescence, 72 h | hit rate 1.4% among 400,000 | Potency, µM (titrated, usually from 46.1 µM), most hits filed as cytotoxic; further: nearly all actives have a fitted effect of over 60% in size
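Viability of parental KB-3-1 cells, measured by CellTiter-Glo luminescence, followed a 72 h incubation at 37 °C with pinned compounds in phenol-red-free DMEM containing 10% FBS.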
HT1080-NT tox = kills 2HG-producing HT-1080-NT fibrosarcoma cells | Potency, µM (top dose mostly 46.1 µM), for the others: at the highest dose activity, negative = less viability, most hits filed as cytotoxic | AID 686970 | HT-1080-NT fibrosarcoma viability, CellTiter-Glo ATP luminescence, 48 h | hit rate 1.6% among 360,000;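 further: NT is the 2HG producing partner of a matched IDH1 knockdown line; 0% = DMSO-treated cells and -100% = media-only wells without cells; nearly all actives have a fitted effect of over 55% in size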
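Compounds were tested in concentration-response format on HT-1080-NT cells for 48 hours at 37 degrees C. Cell viability came from CellTiter-Glo luminescence; curves were classified by r2, response magnitude and activity.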
KB-V1 cytotox = kills drug-selected multidrug resistant KB-V1 cells. hit rate 3.4% among 400,000. Potency, µM (titrated, usually from 46.1 µM), hits mostly cytotoxic. KB-V1 MDR cells viability, CellTiter-Glo, 72 h; further: nearly all actives have a fitted effect of over 60% in size
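KB-V1 MDR subline cells in DMEM (phenol-red free, 10% FBS) exposed to compounds in qHTS concentration series for 72 h at 37 degrees C. Viability read by CellTiter-Glo luminescence; concentration-effect curves fitted after normalization and correction.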
HT1080 IDH1KD tx = toxicity to HT-1080 IDH1 knockdown cells (counter line) | Potency, µM (titrated, usually from 46.1 µM), for the others: top-dose activity, negative = toxicity, usual class: cytotoxic | hit rate 2% among 360,000 | AID 686971 | HT-1080 IDH1 knockdown viability, ATP luminescence, 48 h;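 further: 0% = DMSO wells and -100% = cell-free medium wells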
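CellTiter-Glo luminescence after 48 h compound exposure at 37 degrees C of IDH1-knockdown HT-1080 cells in 5% FBS RPMI. %Activity scaled between DMSO wells and cell-free media wells, with curves fitted and assigned curve classes.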
* marks the source's active call; other numbers are inactive results; i = inactive; ? = inconclusive; nt = not tested or not shown; [ ] = another dose, or the depositor's remark. The list is not random: actives were taken first. Their share in the collection is about 5.7%. The call rests on the fitted dose curve; in most records, active means well fitted curve in the direction sought with a large enough effect; inconclusive means small, poorly fitted or top-dose-only effect, or another doubt; inactive means no such curve, though single readings can be large; an effect the other way counts as inactive or inconclusive. Unless noted, on the % scale 0 is the no-effect control and ±100 the full control effect; potency means the concentration at half of the fitted maximal effect.

SMILES	KB-3-1 cytotox	HT1080-NT tox	KB-V1 cytotox	HT1080 IDH1KD tx
Oc1ccccc1C=NNC(=S)Nc1ccc(F)cc1	?	?	i	5.8µM*
O=C(NNc1nc2ccc(F)cc2s1)c1cccc(F)c1	?	?	i	14.6µM*
O=C(CCN1CCc2ccccc2C1)c1ccc2c(c1)OCCO2	?	-6.8%	?	-8.0%
CCN(CC)CCn1c(NCc2nc3ccccc3n2Cc2ccccc2)nc2ccccc21	i	?	i	11.2µM*
CN1C(=O)C2(Oc3ccccc3C3CC(c4ccccc4)=NN32)c2ccccc21 (stereo unspecified)	i	-27.7%	18.4µM*	-16.9%
O=C(c1ccco1)N1CCN(C(=O)C(Sc2ccccc2)c2ccccc2)CC1 (stereo unspecified)	?	-17.4%	20.6µM*	-13.9%
Cc1cccc2cc(C#N)c(NCCNC(=O)NC3CCCCC3)nc12	i	15.2%	i	5.7%
Cc1ccc(S(=O)(=O)c2ccc([N+](=O)[O-])o2)cc1	?	7.31µM*	13µM*	2.59µM*
Cc1ccc2c(C(=O)CNc3nccs3)c[nH]c2c1	i	nt	?	nt
CCCc1nn2c(=O)cc(COC(=O)c3cccs3)nc2s1	i	nt	i	nt
Cc1cccc(/C=N\NC(=O)c2ccccc2-n2cccc2)c1	i	10.0%	i	6.1%
Cc1cccn2cc(COc3ccc(-c4ccccc4)cc3)nc12	i	?	?	18.4µM*
O=C(N/N=C/c1ccc2c(c1)OCO2)c1cc(-c2ccco2)nc2ccccc12	?	4.11µM*	?	3.66µM*
CCS(=O)(=O)c1nc(S(=O)(=O)c2ccc(C)cc2)c(N2CCN(CCO)CC2)s1	i	15.0%	i	0.2%
CC(C)c1ccccc1OCC(=O)NCC(c1cccs1)N1CCOCC1 (stereo unspecified)	i	-11.8%	18.4µM*	-19.9%
Nc1n[nH]c(C2CCCCC2)n1	i	11.1%	i	7.5%
CC(C)C1C(C#N)=C(N)Oc2n[nH]c(-c3cccs3)c21 (stereo unspecified)	i	-6.1%	i	-13.2%
O=S(=O)(Nc1cccc(-c2cn3cccnc3n2)c1)c1ccc(F)cc1	i	-1.3%	20.6µM*	-1.7%
Cn1cccc1C(=O)Nc1ccc(Cl)c(S(=O)(=O)N2CCCCC2)c1	?	-1.5%	20.6µM*	-3.1%
Cc1ccc(C(=O)Nc2ccc(Cl)cc2C)c(Cl)c1	i	19.7%	16.4µM*	-1.9%
Cc1ccc(OCCCn2c(-c3ccc(Cl)cc3)nc3ccccc3c2=O)c(C)c1	i	nt	?	nt
COc1ccc(C(=O)c2ccc(C)cc2)c(OC)c1OC	?	?	?	18.4µM*
O=C(CN1C(=O)c2ccccc2C1=O)Nc1cccc2cccnc12	i	-0.6%	i	3.6%
O=C1c2oc3ccc(F)cc3c(=O)c2C(c2ccccc2)N1CC1CCCO1 (stereo unspecified)	i	12.4%	8.2µM*	2.9%
Nc1nc(CSC(=S)N2CCCCC2)nc(Nc2ccccc2)n1	i	-4.2%	?	-0.6%
SMILES	KB-3-1 cytotox	HT1080-NT tox	KB-V1 cytotox	HT1080 IDH1KD tx
COC(=O)c1sc(NC(=O)c2ccco2)nc1C	i	4.6%	i	-4.9%
CC(=O)C1CCN(c2ncc(-c3ccc4c(c3)OCCCO4)s2)CC1	i	nt	i	nt
COc1ccc(NC(=O)Cn2c(=O)n(CCc3ccccc3)c(=O)c3c4c(sc32)CCCC4)cc1	i	nt	i	nt
O=C(Nc1ccc(Br)cc1F)c1cnn2c1NC(=C1CC1)C=C2C(F)F	i	nt	i	nt
CCCCCc1c(-c2ccc(F)cc2)ncn1CCc1ccccc1OC	18.4µM*	?	11.6µM*	?
COc1ccc(NC(=O)[C@H](COCc2ccccc2)NC(=O)OC(C)(C)C)cc1	i	1.5%	5.17µM*	-1.6%
CCCNC(=O)c1ccc2c(c1)nc(C)n2-c1cccc(C)c1	i	22.7%	i	24.5%
